{"source": "PubChem BioAssay (NCI)", "note": "This is part of a sample that, as a whole, favours compounds with a hit. Of some 83,000 tested, about 20% had one in any assay.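 48-hour exposure, single concentration, 96-well plates; percent growth endpoint where 0 means no net growth. Active: below 10.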 Activity calls are given as the source filed them.", "data": [{"system": "MDA-MB-468 breast", "test": "NCI-60 one-dose screen, 48 h (100 = growth as untreated, 0 = no growth, -100 = all killed)", "conditions": "10 µM unless noted", "values": [{"smiles": "O=C(NNC(=O)N1c2ccccc2C=Cc2ccccc21)c1ccc2ccccc2c1", "growth": "87.7% (inactive)"}, {"smiles": "Fc1ccc(CNc2c3ccccc3nc3ccccc23)cc1", "growth": "11.5% (inactive)"}, {"smiles": "C=CCN(/C=C1/C(=O)O[C@H](COC)[C@@]2(C)C1=C(O)C(=O)C1=C2[C@H](OC(C)=O)C[C@]2(C)C(=O)CC[C@@H]12)CC=C", "growth": "-32.2% (active)"}, {"smiles": "CCc1ccccc1NC(=O)c1sc2nc3c(cc2c1N)C(=O)CCC3", "growth": "43.3% (inactive)"}, {"smiles": "Oc1ccc(/C=N/Nc2nc3ccccc3s2)c(O)c1", "growth": "20.2% (inactive)"}, {"smiles": "CC/C=C\\C[C@@H]1C/C=C2/C(=O)C=C[C@H]2C/C=C\\CCCC(=O)O1", "growth": "-63.3% (active)"}, {"smiles": "O=C(NCCN1CCC(O)CC1)c1cc2c(o1)C(=O)c1ccccc1C2=O", "growth": "-85.8% (active)"}, {"smiles": "O=C(c1cccc(C(=O)c2ccc3c4c(cccc24)C(=O)N(c2ccccc2)C3=O)c1)c1ccc2c3c(cccc13)C(=O)N(c1ccccc1)C2=O", "growth": "91.3% (inactive)"}, {"smiles": "CN(C)CCCN1c2ccccc2Sc2ccc(C(F)(F)F)cc21", "growth": "-76.9% (active)"}, {"smiles": "COc1ccc([C@H]2C(=O)N(c3cc(OC)c(OC)c(OC)c3)[C@@H]2c2ccc(OC)c(O)c2)cc1", "growth": "-2.22% (active)"}, {"smiles": "CCc1ccc(Oc2c(-c3ccc(OCc4ccc(Cl)cc4)cc3O)nn(C)c2C(F)(F)F)cc1", "growth": "-11.1% (active)"}, {"smiles": "CC1(C)S(=O)(=O)OCCOS1(=O)=O", "growth": "101% (inactive)"}, {"smiles": "CCOC(=O)c1cc2c(n1Cc1ccccc1OC)-c1oncc1CCC2", "growth": "7.1% (active)"}, {"smiles": "CCCN(CCC)c1ccc(/C=C/c2ccc3cc(OCC)ccc3n2)cc1", "growth": "74.1% (inactive)"}, {"smiles": "COc1ccc([C@H]2c3[nH]c4ccccc4c3C[C@@H]3C(=O)N(C4CCN(Cc5ccccc5)CC4)CC(=O)N23)c(OC)c1", "growth": "63.4% (inactive)"}, {"smiles": "COc1ccccc1NC(=O)c1ccc(/C=C/C(=O)c2nccn2C)cc1", "growth": "-40.7% (active)"}, {"smiles": "O=C(c1ccc(Cl)cc1Cl)N1c2ccccc2Sc2ccccc21", "growth": "51.4% (inactive)"}, {"smiles": "O=C(c1c[nH]c(=O)c(-c2ccccc2)c1)c1ccccc1O", "growth": "80.8% (inactive)"}, {"smiles": "Nn1c(=O)c(=O)[nH]c2c(cnn2-c2ccccc2)c1=O", "growth": "105% (inactive)"}, {"smiles": "Cc1cc(=O)n2n1-c1ccc(Cl)cc1NC(=O)C2", "growth": "101% (inactive)"}, {"smiles": "N#Cc1cnc(NCCc2ccncc2)nc1-n1cnc2ccccc21", "growth": "74.2% (inactive)"}, {"smiles": "Cc1ccc(Cc2cnc(NC(=O)/C=C/c3cccc(C)c3)s2)cc1", "growth": "1.34% (active)"}, {"smiles": "CC1=C(C)C[C@]2(C(=O)O[C@H]3CCCC[C@@H]32)[S@](=O)C1", "growth": "114% (inactive)"}, {"smiles": "CC(C)=CC[C@@H]1CC2(CC=C(C)C)C(=O)C(OC3(C(=O)c4ccccc4)C(=O)C4(CC=C(C)C)C[C@@H](CC=C(C)C)C(C)(C)C(CC=C(C)C)(C4=O)C3=O)(C(=O)c3ccccc3)C(=O)C(CC=C(C)C)(C2=O)C1(C)C", "note": "(stereo not given in full)", "growth": "-6.87% (active)"}, {"smiles": "Nc1nc(N)c2c(n1)NC(c1cccc(Nc3ccnc4cc(C(F)(F)F)ccc34)c1)CC(c1ccc(Cl)cc1)=N2", "note": "(stereo not given)", "growth": "21.5% (inactive)"}, {"smiles": "CCOc1nc(-c2ccccc2)cc2c(O)c(C(=O)N/N=C/c3ccc(O)cc3O)[nH]c(=O)c12", "growth": "29.9% (inactive)"}, {"smiles": "C=C(C)[C@H]1CC/C(C)=C/CC[C@]2(C)O[C@H]2CC/C(C=O)=C\\C1O", "note": "(stereo not given in full)", "growth": "126% (inactive)"}, {"smiles": "CCOc1nc(-c2ccccc2)cc2c(O)c(C(=O)NC(C)C)[nH]c(=O)c12", "growth": "101% (inactive)"}, {"smiles": "N#Cc1ccc(-c2ccc(-c3cccs3)o2)cc1F", "growth": "6.91% (active)"}, {"smiles": "O=C(Nc1ccc2c(ccn2Cc2ccccn2)c1)c1ccnnc1", "growth": "89.7% (inactive)"}, {"smiles": "N#Cc1c(N)nc2c(c(-c3ccc(Cl)cc3)nn2-c2ccccc2)c1C#N", "growth": "90.1% [100 µM] (inactive)"}, {"smiles": "COc1cc(C2c3cc4c(cc3C(OC(=O)C[n+]3ccccc3)C3COC(=O)C23)OCO4)cc(OC)c1OC", "note": "(stereo not given)", "growth": "5.13% (active)"}, {"smiles": "C[C@]12CC[C@@H]3c4ccc(OS(=O)(=O)O)cc4CC[C@H]3[C@@H]1CC[C@@H]2NS(=O)(=O)c1ccc(-c2ccccc2)cc1", "growth": "76.8% (inactive)"}, {"smiles": "CCCCN(CCCC)c1ccc(C(=NC(C)CCCN(CC)CC)c2ccc(N(C)C)cc2)cc1", "note": "(stereo not given)", "growth": "-85.8% (active)"}, {"smiles": "COc1ccc(N(C)c2nc(N)nc3sc4c(c23)CCCC4)cc1", "growth": "19.4% (inactive)"}, {"smiles": "CCC(=O)Sc1ccccc1C(=O)Nc1ccc(Cl)cc1", "growth": "27% (inactive)"}, {"smiles": "c1ccc(-c2nc(N3CCCNCC3)c3nc(-c4ccccc4)oc3n2)cc1", "growth": "-52.9% (active)"}, {"smiles": "CCCCCCCCCCC1OC(C)CC(C)O1", "note": "(stereo not given)", "growth": "98.5% (inactive)"}, {"smiles": "COc1ccc(-c2nc3ccc(-c4nnc(SCC(=O)Nc5ccc(C(=O)/C=C/c6ccccc6)cc5)o4)cc3[nH]2)cc1OC", "growth": "104% (inactive)"}, {"smiles": "N#CC1=C(N)Oc2c(sc3c(Br)cccc23)C1c1ccc(Cl)cc1", "note": "(stereo not given)", "growth": "1.22% (active)"}]}]}
